The values that follow come from PubChem BioAssay (NCATS).

Results filed as inconclusive are left out. Active and inactive are the calls of the source. Unless noted, calls come from the whole dose curve; as a rule, active = well fitted curve in the direction sought with a large enough effect; inconclusive = small, poorly fitted or top-dose-only effect, or another doubt; inactive = no such curve, though single readings can be large; an effect the other way counts as inactive or inconclusive.

Assay [1] is described as follows: qHTS profiling for inhibitors of Plasmodium falciparum (3D7) proliferation (AID 743322; call rule not given here;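 note: infected erythrocytes exposed to compound for 72 h before lysis; 100% = DMSO vehicle wells and 0% = 0.29 µM artemisinin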). The following applies: P. falciparum 3D7 proliferation; at 28.7 µM (top of the series) unless noted. In a few lines: (§1)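 Erythrocytes infected with P. falciparum (0.3% parasitemia, 2.5% hematocrit) incubated with compounds 72 h at 37 C, 5% CO2. Lysis with saponin/Triton buffer containing SYBR Green I, overnight at room temperature in the dark; DNA fluorescence (485/535 nm) normalised to 0.29 uM artemisinin and DMSO.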
Background: In qHTS, concentration-response curves come from the screen itself.

Assay [2] in a line: qHTS profiling for inhibitors of Plasmodium falciparum (HB3) proliferation (AID 743324).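 Note: 100% = DMSO vehicle wells and 0% = artemisinin-treated control wells.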 Conditions: Plasmodium falciparum HB3 blood-stage proliferation; at 28.7 µM (top of the series) unless noted. In a few lines:
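P. falciparum HB3 grown in erythrocytes (0.3% parasitemia, 2.5% hematocrit final) with compound for 72 h at 37 C, 5% CO2. Parasite DNA detected by SYBR Green after saponin/triton lysis overnight; normalized to 0.29 uM artemisinin and DMSO.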

Assay [3] is described as follows: qHTS profiling of the MIPE4 collection as inhibitors of Plasmodium falciparum (3D7) proliferation (AID 743344; call rule not given here;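 note: scaled between DMSO vehicle wells and 0.29 µM artemisinin as full inhibition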). The following applies: P. falciparum 3D7 in erythrocytes, SYBR Green DNA fluorescence, 72 h; at 28.5 µM (top of the series) unless noted. Summed up: as §1
The nature of assay [4]: qHTS profiling of the MIPE4 collection as inhibitors of Plasmodium falciparum (DD2) proliferation (AID 743345; call rule not given here). The following applies: P. falciparum Dd2 in erythrocytes, SYBR Green DNA, 72 h; at 28.5 µM (top of the series) unless noted. In a few lines: as §1
Assay [5] can be described thus: qHTS profiling of the MIPE4 collection as inhibitors of Plasmodium falciparum (DD2) proliferation (Rep 2) (AID 743346; call rule not given here). The following applies: P. falciparum Dd2 in erythrocytes, SYBR Green DNA, 72 h; at 28.5 µM (top of the series) unless noted. Summed up:
as §1

Assay [6] can be described thus: Cell Proliferation Assay Versus the ED40515 IL2 Dependent ATL cell lines (AID 1053195; calls by dose curve). Conditions: ED40515 IL2-dependent ATL cells. Summed up:
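IL2-dependent ED40515 ATL cells grown with IL2, 1000 cells/well in phenol red-free RPMI + 5% FBS, exposed 48 hours at 37C. Viability by CellTiter-Glo luminescence after 15 min at RT; 9.2 uM bortezomib as control.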

Assay [7] is described as follows: High-throughput drug toxicity screening in the BPDCN cell line Gen2.2 (AID 1224824; call rule not given here;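 note: cells exposed to compounds for 48 h before reading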). Conditions: Gen2.2 BPDCN cells; at 45.8 µM (top of the series) unless noted. Summed up:
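Gen2.2, 500 cells/well, phenol red-free RPMI/10% FBS/Pen-Strep; 48 h cpd, 37 °C/5% CO2; CTG lum, 15 min RT. Norm: DMSO = 100%, bortezomib 9.2 uM final = 0%.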

Assay [8] can be described thus: High-throughput drug toxicity screening in the BPDCN cell line Cal-1 (AID 1224825; call rule not given here). Conditions: Cal-1 BPDCN cell viability, qHTS; at 45.8 µM (top of the series) unless noted. Summed up: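 500 Cal-1 cells/well, RPMI + glutamine + 10% FBS (phenol red-free); cpd added by pin tool; 48 h, 37C, 5% CO2; CTG 15 min RT, lumi read. Normalised: DMSO 100%, bortezomib 9.2 uM 0%.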

A short description of assay [9]: qHTS assay for measurement of the activity of small molecule inhibitors on Zika virus induced Caspase-3 activity in human iPSC derived neural progenitor cells (hNPCs) (AID 1224857). Note: % of control where 0% means no effect; nearly all actives have a fitted effect of over 65% in size. Summed up:
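Quantitative HTS format: human iPSC neural progenitors, 1 h compound pretreatment, ZIKV 2 FFU/cell for 6 h at 37 C. Percent inhibition derived from luminescent caspase-3/7 signal between uninfected and infected controls.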

Assay [10] in a line: qHTS assay for measurement of the activity of small molecule inhibitors on Zika virus induced Caspase-3 activity in human astrocytoma cells (AID 1224859).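 Note: plate controls were ZIKV-infected untreated cells for no effect and uninfected cells for full effect.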 In a few lines:
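Readout is luminescence from Caspase-Glo 3/7 added after a 6 h ZIKV infection (2 FFU/cell) of compound-pretreated (1 h) SNB-19 cells; data expressed as % inhibition versus uninfected and infected wells.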

The nature of assay [11]: qHTS Screen of the MIPE 4.0 Collection Against Ewings Sarcoma (RDES) (AID 1259252). Note: nearly all actives have a fitted effect of over 35% in size. Note: potency is the fitted concentration of half-maximal effect. In a few lines:
(§2)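 After a 4 h attachment period in RPMI/5% FBS, cells were pin-dosed with test compounds; DMSO served as negative and 9.2 uM bortezomib (final) as positive control. Luminescent CellTiter-Glo signal at 48 h defined viability.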

A short description of assay [12]: qHTS Screen of the MIPE 4.0 Collection Against Ewings Sarcoma (TC71) (AID 1259253). Note: nearly all actives have a fitted effect of over 40% in size. Note: potency is the fitted concentration of half-maximal effect. Summed up: as §2
Assay [13] is described as follows: qHTS Screen of the MIPE 4.0 Collection Against Ewings Sarcoma (TC32) (AID 1259256). Note: nearly all actives have a fitted effect of over 45% in size. Note: potency is the fitted concentration of half-maximal effect. In a few lines: as §2
The nature of assay [14]: Identifying Small Molecule Inhibitors of Pancreatic Cancer Stem Cells (A2780, Spheroid) (AID 1259357).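 Note: spheroids pre-formed over 14 days in stem cell medium on hydrogel; compound exposure lasted 48 h before the ATP luminescence read; 100% = DMSO treated cells and 0% = wells without cells.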 The following applies: Potency: A2780 spheroid viability. In a few lines:
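Pre-formed 14-day tumor spheroids or adherent cells dosed and incubated 48 h, 37C, 5% CO2. Viability assessed by CellTiter-Glo.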

A short description of assay [15]: qHTS profiling for inhibitors of Plasmodium falciparum (DD2) proliferation (AID 743323; call rule not given here). Conditions: lower = more inhibition; at 28.7 µM (top of the series) unless noted. In a few lines: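 1536-well qHTS; infected RBCs 0.3% parasitemia/2.5% Hct final; cpd 72 h 37 C 5% CO2; lysis buffer + SYBR Green I, o/n RT dark; FI 485/535; norm. to 0.29 uM artemisinin and DMSO, plate-stack corrected.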

Assay [16] can be described thus: qHTS profiling of the MIPE4 collection as inhibitors of Plasmodium falciparum (HB3) proliferation (AID 743347; call rule not given here;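 note: plate controls were DMSO vehicle wells for no effect and artemisinin wells for full effect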). The following applies: P. falciparum HB3 in erythrocytes, SYBR Green DNA, 72 h; at 28.5 µM (top of the series) unless noted. In a few lines: as §1
The nature of assay [17]: qHTS Screen of the MIPE 4.0 Collection Against Ewings Sarcoma (EW8) (AID 1259255).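 For viability: 100% = DMSO-treated cells and 0% = medium-only wells without cells.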 Note: nearly all actives have a fitted effect of over 35% in size. Note: potency is the fitted concentration of half-maximal effect. In a few lines: as §2
Assay [18] in a line: qHTS assay to identify small molecule inhibitors of chordoma cells - UCH-1 (AID 1259355). Note: % is set by controls: 0 for no effect and ±100 for the full control effect; nearly all actives have a fitted effect of over 55% in size. Summed up: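 Seed 800 cells per well; incubate overnight at 37 C, 5% CO2. Add test compounds (15 concentrations), then the auranofin–topoisomerase-agent combination. Incubate 48hr, add CellTiter-Glo, wait 30min, read luminescence.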
Assay [19] in a line: qHTS assay to identify small molecule inhibitors of chordoma cells - UCH-2 (AID 1259356). Note: % is set by controls: 0 for no effect and ±100 for the full control effect.

Take `O=C1CCCC2=C1C(c1[nH]ncc1Cl)N=C(Nc1nc3ccccc3o1)N2` (centres undefined): the remaining parasite growth % (stronger effect = lower value) in [1] was determined as 115%. Besides, the remaining proliferation (% of control), lower = more inhibition in assay [2] stood at 114%. In [3], this molecule had a parasite growth, % of DMSO control of 20.6%. In assay [4], this molecule showed a parasite growth remaining, % of DMSO control (lower = more inhibition) of 10.9%. The parasite growth, % of control (lower = inhibition) in assay [5] turned out to be 8.08%. Also, the figures for the Potency in assay [6] and in assay [12] were 29.6 µM (active) and 10.5 µM (active), respectively. Moreover, the cell viability, % of control (lower = more cytotoxic) in assay [7] worked out at 73.8%. For the same molecule, the viability (% of control) in assay [8] came out at 82.3%. In addition, the Potency entry in assay [9], in assay [10], in assay [11], in assay [13] and in assay [14] was “inactive” throughout.

`Cc1ccnc(NS(=O)(=O)c2ccc(NC(=O)Nc3ccc(S(=O)(=O)Nc4nccc(C)n4)cc3)cc2)n1`: the remaining parasite growth % (stronger effect = lower value) in assay [1] came out at 12%. Moreover, the activity, percent of control in assay [15] came out at 27.4%. Further, in assay [2], the remaining proliferation (% of control), lower = more inhibition worked out at 3.95%. Besides, the parasite growth, % of DMSO control in assay [3] was 15.7%. Besides, the parasite growth remaining, % of DMSO control (lower = more inhibition) in assay [4] came out at 70.2%. Also, in assay [5], the parasite growth, % of control (lower = inhibition) came to 26.2%. For the same molecule, the growth, % of control in [16] worked out at 9.87%. In addition, the Potency in assay [6] was 23.5 µM (active). Also, the cell viability, % of control (lower = more cytotoxic) in assay [7] is 75.2%. Moreover, the viability (% of control) in assay [8] stood at 24.4%. Moreover, the Potency result in assay [9] and in assay [10] was “inactive” in each case.

Turning to `CCN(CC)CCCC(C)Nc1ccnc2cc(Cl)ccc12` (centres undefined), in assay [1], the remaining parasite growth % (stronger effect = lower value) turned out to be 0.37%. In assay [15], this molecule returned an activity, percent of control of 2.54%. For the same molecule, in [2], the remaining proliferation (% of control), lower = more inhibition came out at 0.178%. In addition, the parasite growth, % of DMSO control in assay [3] came out at 19.3%. Moreover, the parasite growth remaining, % of DMSO control (lower = more inhibition) in assay [4] turned out to be 10.1%. Moreover, the parasite growth, % of control (lower = inhibition) in assay [5] stood at 15.1%. For the same molecule, the cell viability, % of control (lower = more cytotoxic) in assay [7] turned out to be 103%. Also, the viability (% of control) in [8] came out at 21.4%. Further, the Potency entry in [9], in assay [10], in [11], in assay [12], in [17] and in assay [13] was “inactive” throughout. For the same molecule, the Potency result in assay [18] was “inactive”.

Regarding `Nc1nc2c(ncn2COCCO)c(=O)[nH]1`, the parasite growth, % of DMSO control in assay [3] was found to be 96.7%. For the same molecule, in assay [4], the parasite growth remaining, % of DMSO control (lower = more inhibition) was 97.6%. Moreover, the parasite growth, % of control (lower = inhibition) in assay [5] worked out at 124%. The same molecule registered a growth, % of control in assay [16] of 99.6%. The cell viability, % of control (lower = more cytotoxic) in assay [7] came to 126%. The viability (% of control) in [8] was 34.4%. The Potency entry in assay [9], in [10], in assay [11], in assay [12], in assay [17] and in assay [13] was “inactive” each time. Besides, the Potency entry in [18] is “inactive”. The molecule was classed as inactive in assay [19].

`CCCCNc1cc(C(=O)O)cc(S(N)(=O)=O)c1Oc1ccccc1`: the parasite growth, % of DMSO control in [3] stood at 87.9%. The same molecule had a parasite growth remaining, % of DMSO control (lower = more inhibition) in assay [4] of 99.3%. Moreover, the parasite growth, % of control (lower = inhibition) in [5] came to 102%. The growth, % of control in assay [16] was 84%. Also, in assay [7], the cell viability, % of control (lower = more cytotoxic) is 596%. Also, in assay [8], the viability (% of control) was 113%. The Potency entry in assay [9], in [10], in assay [11], in [12], in [17] and in [13] was “inactive” each time. In addition, the Potency result in assay [18] was “inactive”. Moreover, the outcome in assay [19] was inactive.

`CCC(C)(C)C(=O)O[C@H]1C[C@@H](C)C=C2C=C[C@H](C)[C@H](CC[C@@H]3C[C@@H](O)CC(=O)O3)[C@H]21`: the remaining parasite growth % (stronger effect = lower value) in [1] stood at 116% [at 9.63 µM]. This molecule returned an activity, percent of control in assay [15] of 96.4% [at 9.63 µM]. Further, the remaining proliferation (% of control), lower = more inhibition in [2] was 86.8% [at 9.63 µM]. For the same molecule, the parasite growth, % of DMSO control in [3] is 6.94%. For the same molecule, the parasite growth remaining, % of DMSO control (lower = more inhibition) in assay [4] was 42%. Moreover, the parasite growth, % of control (lower = inhibition) in [5] was determined as 13.8%. The molecule further displayed a growth, % of control in [16] of 3.36%. Moreover, in [7], the cell viability, % of control (lower = more cytotoxic) was 26.7%. Moreover, the viability (% of control) in assay [8] worked out at 59.6%. Besides, the Potency result in assay [9], in assay [10] and in assay [18] was “inactive” throughout. Moreover, the Potency in assay [11] was 23.5 µM (active); in [12] it was 11.8 µM (active); in [17], 18.7 µM (active); in assay [13], 3.72 µM (active). Also, in assay [19], the molecule was called inactive.

For `CO[C@@H]1[C@H](N(C)C(=O)c2ccccc2)C[C@H]2O[C@]1(C)n1c3ccccc3c3c4c(c5c6ccccc6n2c5c31)C(=O)NC4`, the cell viability, % of control (lower = more cytotoxic) in assay [7] was 21.1%. The viability (% of control) in assay [8] came to 14.1%.

In turn, `Clc1cccc(Cl)c1NC1=NCCN1` came in with a parasite growth, % of DMSO control in assay [3] of 86.2%. The parasite growth remaining, % of DMSO control (lower = more inhibition) in assay [4] was 77.5%. Besides, the parasite growth, % of control (lower = inhibition) in assay [5] stood at 56.5%. For the same molecule, the cell viability, % of control (lower = more cytotoxic) in [7] turned out to be 144%. Further, the viability (% of control) in [8] was 113%. Besides, the Potency result in assay [9], in [10], in assay [11], in assay [12], in assay [17] and in [13] was “inactive” throughout. In addition, the Potency entry in assay [18] was “inactive”.

As to `O=NN(CCCl)C(=O)NCCCl`, in assay [7], the cell viability, % of control (lower = more cytotoxic) was 114%. Moreover, in assay [8], the viability (% of control) was 103%. In addition, the Potency result in [9], in [10], in [11], in assay [12], in assay [17] and in assay [13] was “inactive” in each case. Besides, in assay [18], the Potency result was “inactive”.
